For 37 compounds, inhibition results are on record in PubChem BioAssay AID493034 (The Scripps Research Institute Molecular Screening Center, 2011).

The whole screen tested about 2,400 compounds, of which about 2,200 (92%) were called active.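 The calls were made as follows: active = mean inhibition over triplicate runs exceeds the cutoff derived for the earlier primary screen (cut at about 25% in these data); inactive = the rest.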 So high a share suggests a set chosen from earlier hits. The list shows a part of the results.

In this experiment the target is Platelet-activating factor acetylhydrolase IB subunit alpha2 (Homo sapiens) (UniProt P68402). Kind of experiment: PAFAH1B2 inhibitors, confirmation, biochemical, fluorescence polarization, FP-rhodamine probe, triplicate (AID 493034).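 Also: 0% = enzyme with DMSO and 100% = wells lacking PAFAH1B2 protein; inhibitors lower polarization by leaving the probe unbound.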 To be noted: recombinant PAFAH1B2, FP-rhodamine probe fluorescence polarization; at 3.39 µM; hits give high values. Background: In fluorescence polarisation assays a small probe gives low polarisation when free and higher when bound to something large.
Platelet-activating factor acetylhydrolase IB subunit alpha2 (Homo sapiens), sequence (P68402 whole entry, looked up): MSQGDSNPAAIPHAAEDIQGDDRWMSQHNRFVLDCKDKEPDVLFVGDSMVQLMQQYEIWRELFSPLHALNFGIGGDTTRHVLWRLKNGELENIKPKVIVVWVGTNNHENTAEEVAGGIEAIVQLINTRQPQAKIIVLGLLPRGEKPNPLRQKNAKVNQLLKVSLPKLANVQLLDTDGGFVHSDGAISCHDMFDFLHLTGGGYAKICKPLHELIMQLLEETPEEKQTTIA
For orientation: inhibition means the drop in the measured response relative to a control, in per cent. For the compound `O=C(Cc1ccc(N(CCCl)CCCl)cc1)NC(Cc1ccc(Cl)cc1)C(=O)O` (configuration not stated), the inhibition was 63% (active).
The figure for `Cc1ccc2c(c1)=NC(=O)/C(=C/c1c(O)[nH]c(=O)[nH]c1=O)C=2` is 21.7% (inactive).
As for `Cn1c(O)c(/C=C2\N=c3ccccc3=C2CCNC(=S)NC2CC2)c(=O)n(C)c1=O`, the figure is 84.3% (active).
For `O=P(NS(=O)(=O)c1ccc(Cl)cc1)(Oc1ccccc1)Oc1ccccc1`, the inhibition is 81.3% (active).
As for `COC(=O)C1=C(c2ccc(C(C)=O)cc2)C[C@@H]2CC[C@H]1N2C(=O)NCc1ccc(C(F)(F)F)cc1`, the figure is 28% (active); as for `COC(=O)C1=C(c2ccc(C(C)=O)cc2)C[C@@H]2CC[C@H]1N2C(=O)NCc1ccc(F)cc1`, 23.9% (inactive).
As for `O=C(N/N=C/c1c(O)n(Cc2ccc(F)cc2)c(=O)[nH]c1=O)c1ccccc1`, the figure is 23.9% (inactive).
As to `O=P(O)(Oc1ccccc1)OC(c1ccccc1)C(F)(F)C(F)(F)F` (configuration not stated), the inhibition was 85.5% (active).
The figure for `O=C(O)CCn1cc(C=C2C(=O)NC(=O)NC2=O)c(-c2ccc(Br)cc2)n1` is 36.4% (active); for `O=C1CC(=O)N(Cc2ccccc2)C(=S)N1` it is 15.9% (inactive).
As for `O=C1NC(=O)C(=Cc2ccc(-c3ccc(F)cc3O)o2)C(=O)N1`, the figure is 20.5% (inactive); as for `Cc1ccc(-c2nc3ccc(Cl)cc3n2OC(=O)N(C)C)cc1`, 59% (active).
As for `NP(=O)(OCCCc1ccccc1)Oc1ccc(Cl)cc1` (configuration not stated), the figure is 88.8% (active); as for `NP(=O)(OCCCc1ccccc1)Oc1ccccc1` (configuration not stated), 51.6% (active).
Turning to `Cc1ccc(Sc2ccc(C=C3C(=O)N(C)C(=O)N(C)C3=O)o2)cc1`, the inhibition was 62.6% (active).
The figure for `O=c1[nH]c(=S)n(CCC2=CCCCC2)c(O)c1/C=N/Nc1ccccc1` is 29.8% (active); for `O=c1[nH]c(=S)n(Cc2ccc(F)cc2)c(O)c1/C=N/N1CCCCC1` it is 38.2% (active).
Take `O=S(=O)(c1ccc(Cl)cc1)c1ccc(Cl)cc1`: the inhibition is 42.9% (active).
As for `O=c1[nH]c(=S)n(Cc2ccc(F)cc2)c(O)c1C=NCC1CCCO1` (configuration not stated), the figure is 27.5% (active).
Consider `Nc1ccc(C2(c3ccc(N)cc3)CCCCC2)cc1`, for which the inhibition is 45.2% (active).
The figure for `O=c1[nH]c(=S)n(Cc2ccc(F)cc2)c(O)c1/C=N/N1CCCCCC1` is 27.4% (active); for `CNC(=O)Oc1ccc(C(=O)N2c3ccccc3NC(=O)C2C)cc1` (configuration not stated) it is 43.6% (active); for `O=C1CN=C(c2ccccc2)c2ccccc2N1Cc1ccc(C(F)(F)F)cc1` it is 57.8% (active).
As for `Nc1ccc2cc(Br)ccc2c1`, the figure is 70.6% (active); as for `Cc1ccc(S(=O)(=O)NP(=O)(Oc2ccccc2)Oc2ccccc2)cc1`, 51.9% (active); as for `O=C(Cc1ccccc1)NC(Cc1ccc(Cl)cc1)C(=O)O` (configuration not stated), 28.4% (active).
For `Cc1ccc(OCCOc2cccc(C=C3C(=O)NC(=O)NC3=O)c2)cc1`, the inhibition is 36.7% (active).
Turning to `CC1CC(OP(O)(=S)c2ccc(N(C)C)cc2NC(=O)c2cccs2)CC(C)(C)C1` (configuration not stated), the inhibition is 17.3% (inactive).
The figure for `O=C(OCCN1CCOCC1)C1(c2ccccc2)CCCC1` is 32.4% (active); for `C=C[C@@H]1C[C@@]1(C)[C@@H](NP(=O)(c1ccccc1)c1ccccc1)c1ccccc1` it is 29.2% (active).
The figure for `FC(F)(F)c1cccc(-n2nnnc2C2(N3CCOCC3)CCCCC2)c1` is 23.3% (inactive).
As for `BrCC(Br)C1CCC(Br)C(Br)C1` (configuration not stated), the inhibition is 56.7% (active).
The figure for `O=C(O)C1(c2ccc(Cl)cc2)CCC1` is 37% (active).
`O=C(N/N=C/c1c(O)n(Cc2ccc(F)cc2)c(=S)[nH]c1=O)c1ccncc1`: the inhibition is 40.2% (active).
As for `O=P(NS(=O)(=O)c1ccc(Br)cc1)(Oc1ccccc1)Oc1ccccc1`, the figure is 78.1% (active); as for `CNC(=O)O/N=C(\N)Cc1csc2ccc(Cl)cc12`, 54.9% (active).
On to `O=C(O)c1c[nH]c2ccc(S(=O)(=O)N(CCCl)CCCl)cc12`, for which the inhibition was 26% (active).
